Assay outcomes as filed in PubChem BioAssay.
KKLEB tox: cytotoxicity in KKLEB CF airway cells, primary screen, cytotoxicity control for CF NF-kB inhibitor project, cell-based, uHTS, fluorescence assay plates. KKLEB CF airway cells viability, ATPlite luminescence, overnight; hits give low values; cells stimulated with P. aeruginosa culture filtrate. activity change (cytotoxicity), % at 5 µM. 0.36% of 360,000 active. AID 602141, 2011;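 active means corrected activity change at or below -50% at 5 µM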
TWEAK Fn14 block: inhibitors of TWEAK-Fn14 signaling, primary screen, luciferase reporter cells, uHTS. inhibition, % at 10 µM. 2% of 360,000 active. TWEAK-stimulated Fn14 reporter cells, luciferase luminescence, 8 h; in the data active means inhibition above about 50%
HIF-2a inh: HIF-2a reporter inhibitors, primary screen, luminescence, 786-0 RCC cells | inhibition, % at 18.8 µM | 0.72% of 360,000 active | 786-0 RCC cells HIF-2a reporter, luciferase luminescence, overnight;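 active means inhibition of the luminescence signal of 40% or more relative to plate controls, in a single-dose primary screen at 18.75 µM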
Peg3 prom inh: Peg3 promoter-driven luciferase inhibitors, primary screen, cell-based, HeLa, luciferase luminescence | HeLa PEG-Prom luciferase reporter, overnight | inhibition, % at 20 µM | 1.7% of 360,000 active | AID 588405, 2011;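 active means inhibition of at least 50% at 20 µM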
CF NFkB block: inhibitors of PAF-induced NF-kB signaling, primary screen, cell-based, GFP fluorescence, uHTS; inhibition, % at 5 µM; 0.86% of 360,000 active; KKLEB NF-kB-GFP reporter, GFP fluorescence overnight;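 active means at least 50% inhibition at 5 µM, scaled per plate between neutral and stimulator controls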;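 further: PAF is a Pseudomonas aeruginosa culture filtrate used as stimulus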
TROY NFkB inh: inhibitors of TROY-driven NF-kB signaling, primary screen, Q293 LMP1-TROYcd cells, NF-kB luciferase, uHTS; AID 1347056, 2019; inhibition, % at 10 µM; 0.98% of 360,000 active; Q293 LMP1-TROYcd NF-kB luciferase reporter, 4 h;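 active means compounds whose plate-normalised and pattern-corrected inhibition of the luciferase reporter signal at the single screening dose is 50% or more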
Each line names hits and unclear results; the compound was inactive in the other large screens. Most compounds without a hit are left out; they make up all but 4% or so of the library.

O=S(=O)(c1cccs1)N1CCN(CCOc2ccc(Cl)cc2)CC1	none
Cc1ccccc1OCC(O)Cn1c(NCc2ccco2)nc2c1c(=O)[nH]c(=O)n2C (configuration not stated)	none
Cn1c(N)c(C(=O)CCl)c(=O)n(Cc2ccccc2)c1=O	none
CC(C)CCn1nc(C(=O)Nc2nc3c(s2)CCCC3)c2ccccc2c1=O	none
C[C@H](CO)N1C[C@H](C)[C@@H](CN(C)Cc2cccc3c2OCCCO3)OCc2cnnn2CCCC1=O	none
C=CCSc1nnc(NC(=O)c2cn(CC)c3nc(C)ccc3c2=O)s1	TWEAK Fn14 block 90
CCN(CC(=O)N1CCCC1)S(=O)(=O)c1ccccc1	none
Cc1ccccc1S(=O)(=O)NC(=O)C1(C)CCN1C(=O)c1cccc2ccccc12 (configuration not stated)	none
Cc1cc(NC(=O)CSc2cn(CCNC(=O)c3ccc(Cl)cc3)c3ccccc23)no1	TWEAK Fn14 block 67, TROY NFkB inh 71
COc1cc(Nc2nc(-c3ccccc3)c3cc(C)ccc3n2)cc(OC)c1OC	TWEAK Fn14 block 69.1
CC(=O)Nc1cccc(-c2csc(Nc3ccc(Cl)cn3)n2)c1	none
COc1ccc(NC(=O)CC2C(=O)N(C)C(=S)N2CCc2ccccc2)cc1 (configuration not stated)	none
COc1cc(/C=N/NC(=O)Cn2cnc3c2c(=O)n(C)c(=O)n3C)cc(OC)c1OC	none
COc1cccc(C2=Nn3c(nnc3-c3ccccc3O)SC2)c1	none
CCOc1cccc(/C=N/NC(=S)Nc2ccccc2[N+](=O)[O-])c1O	TWEAK Fn14 block 100, HIF-2a inh 48, TROY NFkB inh 90
O=C(/C=C/c1ccncc1)c1ccc(NC(=O)c2ccccc2F)cc1	Peg3 prom inh 103, CF NFkB block 72
O=C(/C=C/c1ccc(O)cc1)c1ccc(O)cc1O	TWEAK Fn14 block 59
CCOC(=O)N1CCN(C(=O)CCn2c(=O)[nH]c3ccsc3c2=O)CC1	none
CC(=O)N(CCN(C(C)=O)c1ccccc1)c1ccccc1	none
CCc1ccc(NC(=O)c2cccc(NC3=NC4CS(=O)(=O)CC4S3)c2)cc1 (configuration not stated)	none
O=C1OC(c2cccc3c(F)cccc23)c2ccccc21 (configuration not stated)	none
O=C(CCCOc1ccc(Cl)cc1Cl)Nc1ccc(O)cc1C(=O)O	none
Cn1c(=O)c2c(ncn2CCC(=O)N/N=C/c2cccnc2)n(C)c1=O	TWEAK Fn14 block 84
CCc1ccc(S(=O)(=O)/N=C2\C=C(Nc3cccc(C(=O)O)c3)C(=O)c3ccccc32)cc1	TWEAK Fn14 block 98, CF NFkB block 96
c1ccc(N2CCN(c3ncnc4scc(-c5cccs5)c34)CC2)cc1	TWEAK Fn14 block 64
C[C@H]1CN([C@@H](C)CO)C(=O)CCCn2nncc2CO[C@@H]1CN(C)S(=O)(=O)c1ccc(-n2cccn2)cc1	none
COc1ccc(-c2csc(NC(=O)C3=NN(c4ccccc4)C(=O)CC3)n2)cc1	TWEAK Fn14 block 88
COc1ccccc1-c1ncn(Cc2cccc(-c3ccccc3)c2)c1-c1ccco1	none (no result: KKLEB tox, TWEAK Fn14 block, Peg3 prom inh, CF NFkB block, TROY NFkB inh)
OC(CNCC1CCCO1)Cn1c2ccc(Cl)cc2c2cc(Cl)ccc21 (configuration not stated)	Peg3 prom inh 105.9
CCN(CC)CCNC(=O)c1cn(CC)c2cc(N3CCN(C(=O)c4ccco4)CC3)c(F)cc2c1=O	none
COC1=C(OC)C(=O)C(Sc2ccc3ccccc3c2)=CC1=O	TWEAK Fn14 block 58, HIF-2a inh 49, Peg3 prom inh 64
Cc1ccc(N2C(=O)Nc3ccccc3S2(=O)=O)cc1Cl	none
CC(C)OC(=O)CSc1nnc(-c2cnccn2)n1-c1ccc(Cl)cc1	none
Cc1[nH]c(=O)[nH]c(=O)c1S(=O)(=O)N1CCCC(C(=O)N2CCN(c3cccc(C(F)(F)F)c3)CC2)C1 (configuration not stated)	none
CCC(C)c1ccc(C(C)NC(=S)NCc2ccc(F)cc2)cc1 (configuration not stated)	Peg3 prom inh 51
Cc1ccc(C(=O)Nc2ccc3c(c2)OCCO3)cc1	TWEAK Fn14 block 84
Cn1c(SCC(=O)NC2CCCCC2)nnc1-c1ccccc1F	none
CC(=Cc1ccccc1)C=C1SC(=S)N(CCCC(=O)Nc2ccc(C(=O)O)cc2)C1=O	TWEAK Fn14 block 63.6
c1ccc(-c2noc(-c3ccno3)n2)nc1	none
COCCN(Cc1cn(C)nc1-c1ccc(Oc2ccccc2)cc1)C(C)C	none
CCN(CC)CCCN=C1N[C@@H](c2cccc(C(F)(F)F)c2)C(C(=O)OC)=C(C)N1CC	Peg3 prom inh 51
Cc1ccc(-c2nn3c(C)nnc3s2)cc1NC(=O)c1ccc(-c2cccc(Cl)c2)o1	none
COc1cc2ccccc2cc1C(=O)Nc1cc(C)ccn1	none
CC1=CC(c2ccc(Cl)cc2)n2nc(NC(=O)CCCC(=O)O)nc2N1 (configuration not stated)	none
COc1ccc(/C=N/Nc2ncnc3sc4c(c23)CCCC4)cc1OC	TWEAK Fn14 block 90, TROY NFkB inh 82
CCCCc1ccc(-c2ccc(Br)cc2)nc1	none
CC(=O)Nc1ccc(C(=O)COC(=O)CCN2C(=O)C3CC=CCC3C2=O)cc1 (configuration not stated)	none
CC(=O)Nc1cccc(-c2cn3ccccc3n2)c1	none
O=C(O)CCCCn1c(SCc2ccccc2Cl)nc2ccsc2c1=O	none
CCCCCCCc1c(O)nc(SCC(=O)O)[nH]c1=O	none
C=CCC[C@@H](Cc1ccc(F)cc1)C(=O)OC[C@@H](Cc1c[nH]c2ccccc12)NC(=O)[C@H](CC=C)CC(=O)N(CCO)Cc1ccccc1	TWEAK Fn14 block 58, Peg3 prom inh 52
O=C(NCCOC(=O)c1ccc(S(=O)(=O)N2CCOCC2)cc1)c1cccnc1	none
COc1ccc(-c2oc3ncnc(NCCCN4CCOCC4)c3c2-c2ccc(OC)cc2)cc1	Peg3 prom inh 64
CN(C)CCCN(C(=O)COc1ccc(Cl)cc1)c1nc2cc3c(cc2s1)OCO3	Peg3 prom inh 64
CC(=O)c1ccc(NC(=S)NCc2ccc(Cl)cc2Cl)cc1	TROY NFkB inh 56.7
O=C(NC1CCN(S(=O)(=O)c2ccc(F)cc2)CC1)c1ccco1	none
FC(F)Sc1ccc(NC(=S)N2CCN(c3ccccn3)CC2)cc1	TWEAK Fn14 block 56
O=[N+]([O-])c1ccc(/C=N\NS(=O)(=O)c2ccc(F)cc2)o1	TWEAK Fn14 block 84
